Compound activity deposited in PubChem by National Center for Advancing Translational Sciences (NCATS).
AmpC no deterg: inhibitors of E. coli AmpC beta-lactamase without detergent; P00811; AmpC nitrocefin hydrolysis, absorbance 480 nm, 0.0001% Triton; Potency, µM (highest dose often 57.1 µM), for inactives: top-dose activity change, negative = inhibition, hits mostly inhibitors; 0.52% of 330,000 active; AID 485341;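 note: plate controls were no compound for no effect and no enzyme for full effect; nearly all actives have a fitted effect of over 20% in size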
Target sequence (P00811 whole entry, looked up): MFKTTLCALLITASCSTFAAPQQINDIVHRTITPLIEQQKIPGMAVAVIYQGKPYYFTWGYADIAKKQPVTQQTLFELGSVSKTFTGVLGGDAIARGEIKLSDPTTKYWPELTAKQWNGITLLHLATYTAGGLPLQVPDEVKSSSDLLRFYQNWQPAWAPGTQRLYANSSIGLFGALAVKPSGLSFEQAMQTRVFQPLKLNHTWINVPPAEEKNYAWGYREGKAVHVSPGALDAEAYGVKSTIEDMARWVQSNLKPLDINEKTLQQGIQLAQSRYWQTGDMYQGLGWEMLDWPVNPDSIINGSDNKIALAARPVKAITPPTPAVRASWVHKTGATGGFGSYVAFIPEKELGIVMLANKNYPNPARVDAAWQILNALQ
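AmpC (5.3 nM in the dispensed reagent) in 20 mM phosphate pH 7.0 with 0.01% (detergent screen) or 0.0001% Triton X-100 was preincubated with compounds for 15 min at room temperature. Nitrocefin was then added from an 800 uM solution, and hydrolysis was followed at 480 nm.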
AmpC inh detg: blocks E. coli AmpC beta-lactamase in detergent assay. P00811. Potency, µM (titrated, usually from 114 µM), inactives show at the top dose activity change, negative = inhibition, hits mostly inhibitors. AmpC hydrolysis of nitrocefin, absorbance 480 nm, 0.01% Triton. 0.041% of 370,000 active;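 note: 0% = no-compound wells and -100% = no-enzyme wells; nearly all actives have a fitted effect of over 25% in size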
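20 mM phosphate pH 7.0 + 0.01% (detergent screen) or 0.0001% Triton X-100; 5.3 nM AmpC reagent; cpd preinc 15 min RT; nitrocefin (800 uM stock) to start; A480 q20 s × 4 min; Activity was normalised to no-enzyme and no-compound control wells.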
HCV inh: blocks hepatitis C virus. Huh7.5.1 HCVcc-Cre infection, luciferase reporter, 44 h. Potency, µM (top dose mostly 41.8 µM), without a hit: at the highest dose activity change, negative = inhibition, actives largely listed as inhibitors. 3.4% of 340,000 active. AID 651820
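Infectious HCVcc-Cre (~0.5 moi) was added to cells just after compound, with cells seeded 4 h earlier at 1,000 per well. Luciferase activity after 44 h culture reported infection; substrate was incubated 15 min at room temperature before reading.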
AMA1-RON2 inh: AMA1-RON2 (P. falciparum) interaction inhibition; Potency, µM (top dose mostly 58.2 µM), for inactives: at the top dose activity change, negative = inhibition, hits mostly inhibitors; 0.2% of 360,000 active; AlphaScreen AMA1-biotinylated RON2 peptide binding;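 note: 0% = vehicle wells and -100% = peptide control; nearly all actives have a fitted effect of over 45% in size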
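AMA1 (3D7) with his tag at 25 nM final met compounds first, then biotinylated RON2 peptide at 25 nM; detection used donor plus acceptor beads, 10 µg/mL apiece, read by AlphaScreen after 30 min at room temperature.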
Pf growth 96h: P. falciparum growth inhibition at 96 hour, primary screen for plastid delayed-death inhibitors. P. falciparum luciferase reporter growth, 96 h. AID 504834. 6.9% of 320,000 active. Potency, µM (titrated, usually from 28.7 µM), without a hit: top-dose activity change, negative = inhibition, hits mostly inhibitors
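Infected RBCs, 2% Hct / 0.05% parasitemia final; luciferase-reporter P. falciparum; cpd 96 h, 37 C, 5% CO2; luciferase detection reagent; luminescence.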
Pf growth 48h: inhibits P. falciparum growth in the first generation, 48 h; 5.9% of 310,000 active; P. falciparum luciferase growth in erythrocytes, 48 h; Potency, µM (doses to about 28.7 µM), without a hit: at the highest dose activity change, negative = inhibition, usual class: inhibitors; AID 504832
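Here the parasites carry a stable luciferase gene and grow inside erythrocytes in Albumax-based RPMI medium with compound for one erythrocytic cycle. Activity is scored as loss of luminescent signal.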
Starred values were filed as active, the others as inactive; ? = inconclusive; . = not tested or not shown; [ ] = another dose, or the depositor's remark. Sampled rows, rich in hits. Any-hit rate of the full collection: about 11%. Calls come from the whole dose curve; as a rule, active = well fitted curve in the direction sought with a large enough effect; inconclusive = small, poorly fitted or top-dose-only effect, or another doubt; inactive = no such curve, though single readings can be large; an effect the other way counts as inactive or inconclusive. Unless noted, % is set by controls: 0 for no effect and ±100 for the full control effect; potency is the fitted concentration of half-maximal effect.

SMILES | AmpC no deterg | AmpC inh detg | HCV inh | AMA1-RON2 inh | Pf growth 96h | Pf growth 48h
COCCNC(=O)c1ccc2c(=O)n(CCc3ccccc3)c(SCC(=O)CC(=O)OC)nc2c1 | . | 2.0% | . | . | . | .
CC[C@H](C)C(C(=O)N1CCN(C(=O)OC(C)(C)C)CC1)n1cc(C(Cc2ccc(O)cc2)NC(=O)OC(C)(C)C)nn1 (some centres undefined) | 120.5% | -4.9% | -25.5% | -1.3% | 1.65µM* | ?
CCOc1ccc2nc(N(CCN(C)C)C(=O)c3ccc4c(c3)CCCC4)sc2c1 | 116.9% | 1.6% | ? | -20.5% | ? | -21.9%
O=[N+]([O-])c1ccc(CNCCc2ccccc2)cc1 | -12.7% | -11.8% | 7.7% | ? | 13.1µM* | 19.7%
O=C(Cn1cc(C(=O)c2ccco2)c2ccccc21)Nc1ccccc1C(F)(F)F | . | 7.9% | . | . | . | .
O=C(Nc1nc2ccccc2n1Cc1ccccc1)c1ccc(COc2ccccc2[N+](=O)[O-])o1 | -8.7% | 10.4% | ? | 39.2% | ? | 1.85µM*
COc1ccc(CCNC(=O)CCCCCNc2nc(=S)[nH]c3ccccc23)cc1OC | -7.4% | -2.6% | 11.2µM* | 59.3% | 10.4µM* | ?
O=C(CSc1nnc(-c2ccccc2)c(-c2ccccc2)n1)NC1CCCCC1 | . | -0.4% | . | . | . | .
O=C(Cc1cccs1)Nc1cc(S(=O)(=O)N2CCCCC2)ccc1Cl | -33.9% | ? | -14.6% | -7.0% | ? | ?
O=C(COc1ccccc1)N1CCN(c2ccc([N+](=O)[O-])c(N3CCCCC3)c2)CC1 | -19.2% | 2.0% | 7.08µM* | -22.9% | ? | ?
Cc1ccc(C(=O)NC2(C(F)(F)F)N=C(c3ccccc3)N(C3CCCCC3)C2=O)cc1 (centres undefined) | . | 3.3% | . | . | . | .
CCn1c(SCC(=O)c2ccc(O)c(O)c2)nnc1-c1ccc(C)cc1 | -46.5% | ? | ? | 14.1% | -27.9% | ?
COc1ccc(NC(=O)c2cc(C)no2)cc1Cl | -18.3% | -5.4% | -7.9% | -0.4% | 3.7µM* | 4.15µM*
Cc1nnc(SCc2ccc(F)cc2)n1NC/C=C/c1ccccc1 | 90.2% | -2.6% | ? | -17.2% | 5.86µM* | -9.6%
C[C@@]1(CO)[C@H](O)CC[C@@]2(C)[C@H]1CC[C@H]1C[C@@H]3C[C@@]12CC[C@]3(O)CO | 38.3% | -1.9% | -20.5%[8.37 µM] | . | 0.586µM* | 0.522µM*
CCC(=O)Nc1ccc(CC)cc1-c1nc2ccccc2n(CC(=O)c2ccc(OC)cc2)c1=O | . | 22.3% | . | . | . | .
CC1=C(C(=O)NCc2cccc(F)c2)C2(CCCCC2)OC1=O | . | -6.9% | . | . | . | .
CCN1CCCC1CNC(=O)c1ccc2c(c1)NC(=O)/C(=C\c1ccc(OC)c(OC)c1)S2 (centres undefined) | 138.4% | 2.5% | 0.794µM* | -9.2% | ? | 4.65µM*
CCc1ccc(CNC(=O)C(CC)n2nc(C)c3c(C)n(-c4ccccc4)nc3c2=O)cc1 (centres undefined) | . | 22.1% | . | . | . | .
COc1ccc(C(CC(=O)Nc2ccc(F)c(Cl)c2)N2Cc3ccccc3C2=O)cc1OC (centres undefined) | . | 8.1% | . | . | . | .
CC(=O)Nc1ccc(CN2CCN(c3cccc(C(F)(F)F)c3)CC2)cc1 | 35.7% | ? | 22.1% | -26.0% | 48.0% | .
CC(C)(C)OC(=O)NC(CO)c1cn([C@@H](Cc2cc3ccccc3[nH]2)C(=O)N2CCN(C(=O)OC(C)(C)C)CC2)nn1 (some centres undefined) | 174.6% | -3.7% | 9.7% | 2.5% | ? | ?
Cc1oc(-c2ccccc2Cl)nc1Cn1cccc1C1=NC(c2ccccc2)CO1 (centres undefined) | -15.3% | -10.7% | 11.2µM* | 0.0% | ? | -1.5%
Cc1nn(-c2cc(N3CCCCC3)ccc2N)c(=O)c2ccccc12 | 0.3% | 0.1% | 12.7% | -1.8% | 3.1% | 10.3%
Cc1ccc(C(C)C)c(OCc2nn(CC(=O)c3ccc(OC(F)F)cc3)c3[n+]2CCCCC3)c1 | 211.5% | -0.6% | ? | -9.2% | ? | 1.85µM*
SMILES | AmpC no deterg | AmpC inh detg | HCV inh | AMA1-RON2 inh | Pf growth 96h | Pf growth 48h
COc1ccc(OC)c(/C=N/NC(=O)CSc2cc(C)nc3c(OC)cccc23)c1 | 3.8% | -6.3% | 8.5% | -24.4% | 8.28µM* | -9.9%
CCOC(=O)C1=C(CN2CCSCC2)NC(=O)NC1c1cc(C)ccc1C (centres undefined) | 0.5% | -1.9% | 1.2% | -4.2% | -1.4% | 11.7µM*
CCOC(=O)c1c(-c2ccsc2)csc1N | -53.8% | -8.5% | -23.0% | -6.0% | -3.8% | 2.94µM*
CCOC(=O)c1sc(NC(=O)CCN2C(=O)C3CCCCC3C2=O)cc1C (centres undefined) | -15.9% | 3.8% | ? | -4.8% | ? | 14.7µM*
Cc1ccc(NC(=O)CC(C)S(=O)(=O)c2ccc3c(c2)NC(=O)CO3)c(C)c1 (centres undefined) | . | 13.6% | . | . | . | .
CCn1cc(C(=O)NC(C)C)c(=O)c2cc(F)c(N3CCN(C(=O)c4ccco4)CC3)cc21 | 190.9% | -1.0% | ? | -1.9% | 5.86µM* | 5.22µM*
COc1ccccc1C(=O)OCc1cc(=O)n2nc(C3CC3)sc2n1 | . | 2.9% | . | . | . | .
Cc1ccc(C)c(CN2C(=O)c3ccccc3S(=O)c3ccc(C(=O)N4CCN(c5ccccn5)CC4)cc32)c1 (centres undefined) | 75.2% | -4.2% | 11.2µM* | ? | ? | 11.7µM*
CCOC(=O)c1cn(-c2c(Cl)cccc2Cl)c2cc(Cl)c([N+](=O)[O-])cc2c1=O | -56.1% | ? | ? | -3.7% | 8.28µM* | 13.1µM*
COc1cc2c(cc1OC)n(Cc1cccc(C(F)(F)F)c1)c(=O)n1nc(-c3ccccc3)nc21 | . | 0.4% | . | . | . | .
COc1ccc(N2CCN(Cc3cc4c(cc3O)CCC4)CC2)cc1 | -2.8% | 2.2% | ? | 15µM* | . | 1.65µM*
CCCOc1ccc(C2C(=O)N(C3CCCCCC3)CC(=O)N2CCCOCC)cc1OC (centres undefined) | . | 6.6% | . | . | . | .
CCN1CCN(c2csc3ccc(Br)cc3c2=O)CC1 | . | 22.0% | . | . | . | .
CCC(Sc1nc2ncccc2[nH]1)C(=O)Nc1ccccc1F (centres undefined) | . | 10.1% | . | . | . | .
Cc1cc(OCC(=O)N2CCN(c3ccccc3)CC2)c2c(C)c(C)c(=O)oc2c1 | -12.0% | 1.4% | 11.8% | 0.0% | 31.9% | 25.5%
